PI5P4Ka inh: blocks human PI5P4K alpha kinase activity; P48426; 330,000 compounds, 1.2% hits; PI5P4Kalpha enzyme, ADP-Glo luminescence, 60 min; stronger effect = lower value; max response, %; AID 652105; active = max response of -50% or lower; inconclusive = between -30% and -50%; inactive = -30% or higher; also: value at the top dose of about 77 µM; % is scaled to controls: 0 for no effect and ±100 for the full control effect
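ADP-Glo luminescence end-point after a 60 min room-temperature kinase reaction. PI5P4Kalpha and substrate in HEPES pH 7.4 buffer with EGTA, 0.1% CHAPS and 5% DMSO; ATP at 5 microM final.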
LDHA inh: blocks human lactate dehydrogenase A; purified LDHA, NADH/diaphorase-resazurin fluorescence; stronger effect = lower value; activity change, % (values are at about 110 or 230 µM); P00338; 480,000 compounds, 0.15% hits; AID 1347041; in the data active = activity change below about -30%; inconclusive = mostly about -25% to -30%;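 also: plate controls were DMSO wells for no effect and wells without enzyme for full effect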
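LDH5 2 nM; NADH 0.06 mM, pyruvate 0.2 mM; 200 mM Tris pH 7.4, EDTA, Tween-20; 5 min RT. Detection: diaphorase 0.133 mg/mL + resazurin 37 µM, fluorescence ex540/em590 at 0 and 20 min; normalized to enzyme-free and DMSO wells.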
PI4K2A block: blocks human PI4K2A kinase activity; purified PI4K2A, ADP-Glo luminescence, 1 h; stronger effect = lower value; AID 1346378; activity change, negative = inhibition, % at 76.9 µM; 420,000 compounds, 0.13% hits; in the data active = activity change below about -50%; inconclusive = mostly about -30% to -49%;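 also: -100% = wells without enzyme as full effect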
Target sequence (Q9BTU6 whole entry, looked up): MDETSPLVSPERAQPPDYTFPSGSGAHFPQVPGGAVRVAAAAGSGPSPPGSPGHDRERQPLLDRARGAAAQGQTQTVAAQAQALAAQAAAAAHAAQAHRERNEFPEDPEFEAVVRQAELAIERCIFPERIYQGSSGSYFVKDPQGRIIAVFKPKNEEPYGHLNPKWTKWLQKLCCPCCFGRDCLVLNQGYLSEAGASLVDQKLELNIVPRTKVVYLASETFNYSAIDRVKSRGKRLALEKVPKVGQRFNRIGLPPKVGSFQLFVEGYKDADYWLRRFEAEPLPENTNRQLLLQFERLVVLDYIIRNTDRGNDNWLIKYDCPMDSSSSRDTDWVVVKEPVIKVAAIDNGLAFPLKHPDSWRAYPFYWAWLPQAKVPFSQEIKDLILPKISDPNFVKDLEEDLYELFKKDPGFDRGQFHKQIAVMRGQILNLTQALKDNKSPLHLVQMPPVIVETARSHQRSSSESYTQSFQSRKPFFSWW
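ADP-Glo luminescence measured ADP generated by PI4K2A enzyme (4 ug/mL before mixing) with 1.2 mM PI substrate (pre-mix) and 300 microM ATP (pre-mix). Tris pH7.5 buffer with MgCl2, Triton X-100; 1 h reaction at ambient temperature.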
D3 ag: activates the human D3 dopamine receptor. max activation, %. AID 652048. 410,000 compounds, 0.58% hits. P35462. D3R DiscoveRx beta-arrestin cells, luminescence, 90 min; in the data active = max activation above about 30%; also: 0% is about no effect
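Agonist mode: compounds and dopamine controls were applied to plated cells for 90 min at 37 degrees C after an overnight attachment at 1500 cells/well. Luminescent read-out followed 30 - 60 minutes at room temperature with DiscoveRx detection reagent.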
D3 antag: D3 dopamine receptor (human) antagonism; max response, negative = inhibition, %; 360,000 compounds, 2.5% hits; D3R cells, DiscoveRx beta-arrestin luminescence, antagonist mode; stronger effect = lower value; P35462; in the data active = max response below about -50%; inconclusive = no clear call, values can overlap the other calls; also: % is scaled to controls: 0 for no effect and ±100 for the full control effect
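Cells plated overnight at 1500 cells/well, then exposed to library compounds with dopamine controls for 90 minutes at 37 degrees C. DiscoveRx reagent added for 30–60 minutes at room temperature; luminescence read, quantitative HTS format.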
* marks the source's active call; other numbers are inactive results; ? = inconclusive; nt = no result given; ! = not confirmed by another sample. A selection: hits, their analogues and other compounds. The true share with any hit is near 3.3%.

SMILES | PI5P4Ka inh | LDHA inh | PI4K2A block | D3 ag | D3 antag
COc1ccc2nc(N3C(=O)C(O)=C(C(=O)c4ccco4)C3c3ccc(OC)c(OC)c3)sc2c1 (configuration not stated) | -23 | 2 | -4 | 4 | -19
OC(COCc1cccs1)CN1CCN(c2cccc(C(F)(F)F)c2)CC1 (configuration not stated) | 0 | 0 | 2 | -5 | -55*
O=C(NCc1cccnc1)/C(=C\c1ccc(-c2ccc(Br)cc2)o1)S(=O)(=O)c1ccccc1 | -7 | -8 | 4 | -13 | -89*
Cc1c(Cl)cccc1Nc1n[nH]c(=S)s1 | -88* | -2 | -2 | -13 | ?
O=C(Oc1c(CN2CCOCC2)cc(Cl)c2cccnc12)c1ccccc1Cl | 3 | 18 | -30 | -18 | -65*
CC[C@]12c3[nH]c4ccccc4c3CCN1C(=O)C(CC(=O)NCCCN(C)C)C[C@@H]2C(=O)N1CCN(C(=O)C2CC2)CC1 (some centres not stated) | 2 | -7 | 4 | -8 | -59*
COc1ccc(O)c(CN2CCN(C/C=C/c3ccccc3)CC2)c1 | nt | 2 | 2 | -24 | -76*
CCN1CCC2(CC1)OCCN2C(=O)c1cc(=O)c2ccccc2o1 | nt | 2 | nt | nt | nt
O=C1O[C@@H](c2ccccc2)C[C@@H](O)[C@H](O)CCCc2ccccc21 | 10 | 6 | -9 | -13 | -55*
COc1ccccc1N1CCN(CC(O)COc2cccc3ccccc23)CC1 (configuration not stated) | 17 | -2 | 0 | -74 | -99*
CCOC(=O)c1[nH]ncc1CN1CCCC(C(=O)c2cc(Cl)ccc2OC)C1 (configuration not stated) | 7 | 1 | -1 | -1 | -102*
CCOC(=O)C1=C(C)N(c2ccc(OC)cc2)C(=O)/C1=C\c1ccc(O)c(OCC)c1 | -15 | 15 | -3 | -2 | -26
O=C(C1CC1)N1CCN=C1SCc1ccccc1Cl | 4 | -1 | -3 | -7 | -60*
CC1(C)CC(=O)c2cc(C#N)c(=O)n(-c3cccc(Cl)c3)c2C1 | nt | -7 | nt | nt | nt
COc1ccc(CCN(C)CC(O)COc2c(C)ccc(C)c2C)cc1OC (configuration not stated) | 2 | 0 | 1 | -12 | -22
CC(C)n1c(SCc2ccc(F)cc2)nc2c1c(=O)n(C)c(=O)n2C | nt | -8 | nt | nt | nt
CCOc1ccc(NC(=O)c2ccc(F)cc2F)cc1 | ? | -6 | ? | -1 | -65*
COc1ccc(NC(=S)N(CCCN2CCCC(C)C2)Cc2cccs2)cc1 (configuration not stated) | -3 | -8 | -2 | -21 | -82*
CN(C)c1ccc(-c2nn3c(-c4ccco4)nnc3s2)cc1 | nt | nt | -1 | nt | nt
c1cnc(N2CCN(Cc3ccc4c(c3)OCO4)CC2)nc1 | -5 | 0 | -2 | 56*! | ?
CC(Sc1ccc2c(c1)CCC2)C(=O)Nc1ccc(C(N)=O)cc1 (configuration not stated) | nt | 2 | nt | nt | nt
Cc1ccccc1-c1nnc2sc(NC(=O)c3ccc(F)cc3)nn12 | nt | 1 | nt | nt | nt
Cc1nc(CN2CCN(CCOc3ccc(Cl)cc3)CC2)no1 | nt | -32* | nt | nt | nt
CCOC(=O)C(=Cc1ccc(-n2cncn2)cc1)C(=O)OCC | 1 | 0 | 7 | -17 | -64*
Cc1nnc(SCC(=O)Nc2sc3c(c2C#N)CCCC3)[nH]c1=O | -52* | -3 | -12 | -9 | -54*
SMILES | PI5P4Ka inh | LDHA inh | PI4K2A block | D3 ag | D3 antag
Cc1cccc2c(N=Nc3ccc(S(=O)(=O)Nc4ccc(Cl)cc4)cc3[N+](=O)[O-])c(O)[nH]c12 | -74* | -1 | 0 | -17 | ?
COc1ccc(NC2=NC(C(=O)Nc3cc(Cl)ccc3OC)CC(=O)N2)cc1 (configuration not stated) | nt | -1 | nt | nt | nt
CCCCC1C(=O)N(c2ccccc2)N(c2ccc(O)cc2)C1=O (configuration not stated) | ? | -5 | 0 | -9 | -74*
CC(=O)/C(C(=N)N1CCN(Cc2ccccc2)CC1)=C(\C)O | 6 | 1 | -6 | -19 | -54*
O=C(O)/C=C/c1ccc2c(c1)OCCCO2 | nt | -4 | nt | nt | nt
CCOc1ccc2cc(-c3ccc(OC)cc3)c(=O)oc2c1 | nt | -1 | nt | nt | nt
CC(C)NC(=O)Nc1ccc(CNC(=O)c2nccnc2N)cc1 | nt | 0 | nt | nt | nt
COc1ccc(Cl)cc1C=CC=NNS(=O)(=O)c1ccc(C)cc1 | 2 | -4 | 14 | -24 | -88*
CN(C)/C=C/C(=O)c1ccc2noc(-c3cccc(F)c3)c2c1 | -66* | -1 | -2 | 0 | -2
CCN(CC)c1ccc2c(C)c(CN3CCOCC3)c(=O)oc2c1 | -2 | -3 | -1 | -6 | -75*
CCOC(=O)C1=C(Cn2cnc3ccccc32)NC(=O)NC1c1ccc(Cl)cc1 (configuration not stated) | nt | -4 | -3 | 32* | 28
CCCCN(C)C(=O)C1CCN(Cc2ccc(OCc3ccccc3)cc2)CC1 | 4 | -21 | 0 | -14 | -68*
Cc1ccc(NS(=O)(=O)c2cccc(C(=O)NC3CCN(Cc4ccccc4)CC3)c2)cc1 | -1 | -5 | 2 | -22 | ?
CC(C)C1NC(=S)N(C2CCCCC2)C1=O (configuration not stated) | 2 | -10 | -6 | 1 | -10
Cc1ccc(CCC(=O)NCCCN2CCCC2)cc1 | nt | 8 | nt | nt | nt
Cc1cc(Br)ccc1NC(=O)CNC(=O)Cn1ncc(Cl)c(Cl)c1=O | -7 | 0 | -3 | -15 | -83*
C=CCN1[C@@H](Cc2ccccc2)COCCS1(=O)=O | -6 | -4 | 4 | -25 | -50*
Cc1cc(C)c(C(=O)C(C)n2cnc3c2c(=O)n(C)c(=O)n3C)cc1C (configuration not stated) | nt | 2 | nt | nt | nt
CCCCCCSc1nc2c(c(=O)[nH]c(=O)n2C)n1CC | nt | 2 | nt | nt | nt
COc1ccc2c(c1)/C(=C\c1cccc(/C=C3/C(=O)Nc4ccc(OC)cc43)n1)C(=O)N2 | -11 | 1 | -6 | -18 | -53*
COc1ccc(Cn2nc(C(=O)O)c3ccccc3c2=O)cc1 | nt | 4 | nt | nt | nt
CN(C)C(=O)CSc1ncnc2scc(-c3ccccc3)c12 | 0 | -4 | 2 | 3 | 4
O=c1c2ccccc2[nH]c(=S)n1CCN1CCCCC1 | 0 | 2 | -1 | -13 | -14
CN1CCN(CCCNC(=O)Nc2cccc3ccccc23)CC1 | 7 | 3 | -2 | 1 | -12
Cc1ccc(C)c(C(=O)Cn2ncc(Cl)c(Cl)c2=O)c1 | -4 | -6 | 10 | -9 | -28
O=C(NCCc1ccc(O)cc1)Nc1ccc(F)cc1 | nt | 2 | nt | nt | nt

Screens as filed in PubChem BioAssay.
